Data: ChEMBL document CHEMBL3988442, “University of Dundee, Small-Polar-MMV Screening Library” (2021)
For some assays here: Measured potencies and affinities stand elsewhere.

What was measured:
Parameters in all cases: scale not given: direction of the effect not stated beside the values
[1] = molecular target: Protein translocase subunit SecA (Escherichia coli (strain K12)) (UniProt P10408); test: Assay to Identify E. coli SecA ATPase Inhibitors; format: functional; conditions: 30 µM
[2] = molecular target: T1, Ubiquitin-activating enzyme e1, putative (Leishmania donovani (strain BPK282A1)) (UniProt E9BSI1); test: Leishmania donovani Ubiquitin Activating Enzyme (LdE1); format: functional; conditions: 30 µM
T1 sequence (whole entry): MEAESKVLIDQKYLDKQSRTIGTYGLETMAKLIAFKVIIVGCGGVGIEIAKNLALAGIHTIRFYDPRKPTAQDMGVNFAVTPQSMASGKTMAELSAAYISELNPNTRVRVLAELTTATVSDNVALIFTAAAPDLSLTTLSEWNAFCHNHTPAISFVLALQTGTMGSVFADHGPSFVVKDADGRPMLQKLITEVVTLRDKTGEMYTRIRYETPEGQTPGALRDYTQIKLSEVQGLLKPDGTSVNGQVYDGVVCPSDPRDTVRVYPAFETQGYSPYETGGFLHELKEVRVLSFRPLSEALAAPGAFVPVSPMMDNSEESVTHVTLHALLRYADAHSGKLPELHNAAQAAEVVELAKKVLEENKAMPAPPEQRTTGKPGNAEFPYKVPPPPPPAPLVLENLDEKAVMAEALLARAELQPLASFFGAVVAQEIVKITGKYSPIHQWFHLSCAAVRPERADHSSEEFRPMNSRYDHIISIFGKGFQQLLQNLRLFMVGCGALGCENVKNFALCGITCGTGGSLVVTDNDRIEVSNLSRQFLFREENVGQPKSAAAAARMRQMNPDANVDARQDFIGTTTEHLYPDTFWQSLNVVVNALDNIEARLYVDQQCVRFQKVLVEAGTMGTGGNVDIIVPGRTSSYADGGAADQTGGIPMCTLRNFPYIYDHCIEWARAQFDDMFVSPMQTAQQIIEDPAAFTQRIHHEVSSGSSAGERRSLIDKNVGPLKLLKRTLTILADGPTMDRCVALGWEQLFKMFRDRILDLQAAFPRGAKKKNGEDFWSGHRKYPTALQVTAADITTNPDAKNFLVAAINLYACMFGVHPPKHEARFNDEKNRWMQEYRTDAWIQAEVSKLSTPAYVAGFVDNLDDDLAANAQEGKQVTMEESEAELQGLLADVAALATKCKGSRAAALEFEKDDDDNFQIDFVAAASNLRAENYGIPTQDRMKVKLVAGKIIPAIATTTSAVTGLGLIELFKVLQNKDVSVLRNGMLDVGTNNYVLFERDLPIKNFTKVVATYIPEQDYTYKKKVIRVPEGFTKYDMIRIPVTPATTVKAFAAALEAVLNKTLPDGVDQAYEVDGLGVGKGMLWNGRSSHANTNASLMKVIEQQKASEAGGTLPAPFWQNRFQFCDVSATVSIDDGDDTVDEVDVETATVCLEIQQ

[3] = molecular target: AMP-activated protein kinase, AMPK (Homo sapiens) (UniProt P54646+O43741+P54619+Q9UGJ0+Q9Y478+Q13131+Q9UGI9); test: AMP-dependent Kinase enzyme assay. An in vitro enzyme assay that detects ADP turnover that is directly proportional to AMPK activity. This uses naive AMPK that is activated during the assay with MK-8722; format: functional; conditions: 30 µM
[4] = molecular target: Sialic acid-binding Ig-like lectin 9 (Homo sapiens) (UniProt Q9Y336); test: Hs-Siglec9 ALPHAscreen SOP 20170721; conditions: 10 µM
Sialic acid-binding Ig-like lectin 9 (Homo sapiens), sequence (Q9Y336 whole entry): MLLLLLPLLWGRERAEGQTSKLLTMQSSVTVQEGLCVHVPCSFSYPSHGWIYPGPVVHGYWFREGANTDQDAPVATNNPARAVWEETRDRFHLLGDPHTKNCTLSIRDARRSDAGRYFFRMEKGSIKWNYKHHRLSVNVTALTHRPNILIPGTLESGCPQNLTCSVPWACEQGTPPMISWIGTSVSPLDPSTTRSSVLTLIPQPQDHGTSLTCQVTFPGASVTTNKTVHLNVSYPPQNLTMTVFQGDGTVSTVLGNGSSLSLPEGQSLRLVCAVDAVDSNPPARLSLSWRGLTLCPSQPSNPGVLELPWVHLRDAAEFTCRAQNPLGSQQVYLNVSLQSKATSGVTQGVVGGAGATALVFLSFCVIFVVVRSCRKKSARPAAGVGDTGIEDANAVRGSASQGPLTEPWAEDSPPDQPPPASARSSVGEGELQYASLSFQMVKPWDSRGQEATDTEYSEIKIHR

Trypanosoma cruzi = test: Trypanosoma cruzi phosphomannomutase and mannose-1-phosphate guanylyltransferase assay; format: functional; conditions: 10 µM
[5] = molecular target: T2, Arginase-2, mitochondrial (Homo sapiens) (UniProt P78540); test: in vitro enzyme assay to detect the production of urea directly proportional to the activity of Arginase II; format: functional; conditions: 33.3 µM; also: in the data most compounds retested in dose-response had high values
T2 sequence (whole entry): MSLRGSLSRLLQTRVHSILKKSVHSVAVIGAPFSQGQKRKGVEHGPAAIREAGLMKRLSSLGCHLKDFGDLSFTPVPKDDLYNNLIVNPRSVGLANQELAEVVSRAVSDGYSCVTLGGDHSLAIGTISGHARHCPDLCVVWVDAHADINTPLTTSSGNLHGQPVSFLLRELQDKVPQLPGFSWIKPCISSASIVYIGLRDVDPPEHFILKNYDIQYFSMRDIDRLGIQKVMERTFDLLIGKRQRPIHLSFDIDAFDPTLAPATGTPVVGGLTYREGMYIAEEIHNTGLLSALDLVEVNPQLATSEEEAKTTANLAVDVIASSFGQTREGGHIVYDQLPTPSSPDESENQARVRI

[6] = molecular target: T3, Proteasome subunit beta (Trypanosoma cruzi) (UniProt O96673); test: Trypanosoma cruzi proteasome chymotrypsin-like activity (TcProtChymo) assay.; also: in the data most compounds retested in dose-response had high values; format: functional; conditions: 9.37 µM
T3 sequence (whole entry): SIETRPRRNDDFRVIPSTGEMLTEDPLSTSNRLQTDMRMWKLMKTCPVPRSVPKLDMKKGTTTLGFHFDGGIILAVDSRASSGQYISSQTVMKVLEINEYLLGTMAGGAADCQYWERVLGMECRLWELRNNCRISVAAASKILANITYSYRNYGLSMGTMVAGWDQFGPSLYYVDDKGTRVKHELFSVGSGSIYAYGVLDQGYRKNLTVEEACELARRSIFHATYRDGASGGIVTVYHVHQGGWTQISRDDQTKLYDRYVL

Homo sapiens = species on record: Homo sapiens; test: To identify inhibition of the IFN signalling (Jak-Stat) pathway via expression of an eGFP reporter gene under the control of an IFN-stimulated response element (ISRE) containing MxA promoter.; format: functional; conditions: 30 µM
[7] = molecular target: T4, Tyrosyl-tRNA synthetase, putative (Trypanosoma cruzi (strain CL Brener)) (UniProt Q4DSP6); test: Trypanosoma cruzi tyrosyl tRNA synthetase (TcYRS) _High Tyrosine SOP; format: functional; conditions: 30 µM; also: in the data most compounds retested in dose-response had high values
T4 sequence (whole entry): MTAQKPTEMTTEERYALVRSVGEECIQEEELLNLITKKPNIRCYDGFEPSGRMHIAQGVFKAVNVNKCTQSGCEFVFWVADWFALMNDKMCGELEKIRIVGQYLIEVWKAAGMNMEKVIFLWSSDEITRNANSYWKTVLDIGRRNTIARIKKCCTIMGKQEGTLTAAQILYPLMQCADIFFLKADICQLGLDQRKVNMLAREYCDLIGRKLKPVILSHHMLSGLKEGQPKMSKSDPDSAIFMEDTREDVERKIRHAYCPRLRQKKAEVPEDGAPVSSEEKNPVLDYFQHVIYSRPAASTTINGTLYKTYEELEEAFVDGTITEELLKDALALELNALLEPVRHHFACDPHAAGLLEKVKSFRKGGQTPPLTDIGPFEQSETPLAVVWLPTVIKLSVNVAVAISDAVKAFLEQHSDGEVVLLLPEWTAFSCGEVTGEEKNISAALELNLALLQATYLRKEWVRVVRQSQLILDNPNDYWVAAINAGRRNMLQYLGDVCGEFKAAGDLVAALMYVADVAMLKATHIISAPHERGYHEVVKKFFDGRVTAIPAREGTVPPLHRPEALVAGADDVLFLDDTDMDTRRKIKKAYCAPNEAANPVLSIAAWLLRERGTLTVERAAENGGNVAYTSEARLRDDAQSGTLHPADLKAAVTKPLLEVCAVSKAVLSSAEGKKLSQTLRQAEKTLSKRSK

[8] = molecular target: T4, Tyrosyl-tRNA synthetase, putative (Trypanosoma cruzi (strain CL Brener)); test: Trypanosoma cruzi tyrosyl tRNA synthetase (TcYRS) SOP; format: functional; conditions: 30 µM
[9] = molecular target: Chromo domain-containing protein 1 (Saccharomyces cerevisiae (strain ATCC 204508 / S288c) (Baker's yeast)) (UniProt P32657); test: ScCHD-1 Enzyme Inhibition Assay; format: functional; conditions: 30 µM; also: in the data most compounds retested in dose-response had high values
Chromo domain-containing protein 1 (Saccharomyces cerevisiae (strain ATCC 204508 / S288c) (Baker's yeast)), sequence (P32657 whole entry, the tested form may be a part): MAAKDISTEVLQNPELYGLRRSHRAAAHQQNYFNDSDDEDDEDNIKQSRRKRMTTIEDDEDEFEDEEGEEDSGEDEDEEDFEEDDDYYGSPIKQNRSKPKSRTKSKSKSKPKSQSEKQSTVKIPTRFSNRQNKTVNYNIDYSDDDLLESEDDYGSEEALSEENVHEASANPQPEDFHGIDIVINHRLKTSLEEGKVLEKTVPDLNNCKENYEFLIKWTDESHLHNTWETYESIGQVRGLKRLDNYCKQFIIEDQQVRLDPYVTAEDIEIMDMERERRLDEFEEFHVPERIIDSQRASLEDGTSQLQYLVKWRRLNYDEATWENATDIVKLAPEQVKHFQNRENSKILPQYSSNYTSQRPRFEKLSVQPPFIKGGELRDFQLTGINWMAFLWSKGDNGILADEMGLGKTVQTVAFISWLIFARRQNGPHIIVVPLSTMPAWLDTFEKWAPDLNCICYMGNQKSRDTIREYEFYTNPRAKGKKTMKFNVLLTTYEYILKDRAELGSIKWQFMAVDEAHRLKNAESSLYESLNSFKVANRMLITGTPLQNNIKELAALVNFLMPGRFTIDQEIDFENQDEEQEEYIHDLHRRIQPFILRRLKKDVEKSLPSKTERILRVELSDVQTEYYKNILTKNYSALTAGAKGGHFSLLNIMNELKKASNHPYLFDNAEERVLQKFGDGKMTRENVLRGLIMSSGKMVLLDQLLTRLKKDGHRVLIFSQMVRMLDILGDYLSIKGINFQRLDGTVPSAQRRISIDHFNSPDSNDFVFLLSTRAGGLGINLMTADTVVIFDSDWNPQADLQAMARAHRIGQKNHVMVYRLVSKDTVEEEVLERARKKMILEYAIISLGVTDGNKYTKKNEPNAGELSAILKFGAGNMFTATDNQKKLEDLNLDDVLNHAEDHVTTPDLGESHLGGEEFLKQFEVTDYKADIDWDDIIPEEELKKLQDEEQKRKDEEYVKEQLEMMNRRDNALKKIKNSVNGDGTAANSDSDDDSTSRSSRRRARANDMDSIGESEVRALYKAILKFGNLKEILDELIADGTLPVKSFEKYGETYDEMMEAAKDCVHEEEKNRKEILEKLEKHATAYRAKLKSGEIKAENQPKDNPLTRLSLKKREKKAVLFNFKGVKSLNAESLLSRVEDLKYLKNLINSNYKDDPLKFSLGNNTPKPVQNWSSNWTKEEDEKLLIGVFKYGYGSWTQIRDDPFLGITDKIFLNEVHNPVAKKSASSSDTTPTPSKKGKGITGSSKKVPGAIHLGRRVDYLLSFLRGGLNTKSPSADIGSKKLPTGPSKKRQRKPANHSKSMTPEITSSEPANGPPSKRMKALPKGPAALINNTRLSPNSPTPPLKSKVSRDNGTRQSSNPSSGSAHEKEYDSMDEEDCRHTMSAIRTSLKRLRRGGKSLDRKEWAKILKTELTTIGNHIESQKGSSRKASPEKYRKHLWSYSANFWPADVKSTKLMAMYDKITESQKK

Protein translocase subunit SecA (Escherichia coli (strain K12)), sequence (P10408 whole entry): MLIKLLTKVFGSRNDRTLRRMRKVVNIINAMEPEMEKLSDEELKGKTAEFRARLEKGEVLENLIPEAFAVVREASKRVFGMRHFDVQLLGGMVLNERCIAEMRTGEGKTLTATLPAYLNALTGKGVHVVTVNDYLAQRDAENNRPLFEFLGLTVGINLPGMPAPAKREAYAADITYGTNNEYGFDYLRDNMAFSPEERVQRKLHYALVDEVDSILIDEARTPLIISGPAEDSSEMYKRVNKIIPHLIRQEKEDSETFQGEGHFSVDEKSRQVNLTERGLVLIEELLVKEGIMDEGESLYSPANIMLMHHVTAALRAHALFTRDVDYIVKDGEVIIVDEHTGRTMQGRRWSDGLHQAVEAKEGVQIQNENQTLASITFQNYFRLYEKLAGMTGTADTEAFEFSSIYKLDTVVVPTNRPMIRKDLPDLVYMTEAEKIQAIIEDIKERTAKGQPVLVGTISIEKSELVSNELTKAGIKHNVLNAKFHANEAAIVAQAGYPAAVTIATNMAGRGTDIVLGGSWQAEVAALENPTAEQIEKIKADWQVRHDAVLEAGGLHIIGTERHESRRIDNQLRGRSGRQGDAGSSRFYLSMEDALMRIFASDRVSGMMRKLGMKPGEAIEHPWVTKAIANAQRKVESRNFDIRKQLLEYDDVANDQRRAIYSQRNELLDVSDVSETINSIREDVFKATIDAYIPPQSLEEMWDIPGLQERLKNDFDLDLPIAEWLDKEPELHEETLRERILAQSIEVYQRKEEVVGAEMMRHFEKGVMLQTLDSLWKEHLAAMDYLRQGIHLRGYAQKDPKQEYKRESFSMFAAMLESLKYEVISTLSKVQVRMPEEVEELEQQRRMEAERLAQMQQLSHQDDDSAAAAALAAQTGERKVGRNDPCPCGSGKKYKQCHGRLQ

Row | Compound | Percent Effect [1] [%] | Percent Effect [2] [%] | Percent Effect [3] [%] | Percent Effect [4] [%] | Percent Effect (Trypanosoma cruzi) [%] | Percent Effect [5] [%] | Percent Effect [6] [%] | Percent Effect (Homo sapiens) [%] | Percent Effect [7] [%] | Percent Effect [8] [%] | Percent Effect [9] [%]
1 | O=C(c1cc(Cl)c2c(c1)OCO2)N1CCN(c2ccccn2)CC1 | -2.8 | 5.48 | -6.15 | 5.68 | 1.37 | 3.64 | 16.1 | 14.1 | 7.53 | 15 | -12.5
2 | CC(NC(=O)Cn1cccn1)c1ccc2c(c1)OCCCO2 (configuration not stated) | -2.38 | 28.6 | 20.8 | 1.54 | 6.55 | 3.92 | 10.1 | 32.9 | 8.74 | 14.6 | -16.5
3 | O=C(c1ccsc1)N1C[C@@H](CN2CCCC2)[C@@H](CO)C1 | -10 | 2.67 | -3.05 | -2.17 | -5.36 | -5.21 | 4.71 | 2.13 | -1.64 | -1.24 | -4.1
4 | COc1cccc2c1OCC(NC(=O)NCc1cccs1)C2 (configuration not stated) | -7.48 | 15.8 | 0.286 | 9.16 | 0.876 | -2.37 | 9.11 | 5.73 | 4.25 | 13 | -6.35
5 | CCc1noc(C2CCCCN2C(=O)c2ccoc2C)n1 (configuration not stated) | -3.77 | 4 | -0.569 | 3.61 | -7.47 | -4.05 | 13.9 | -6.22 | 1.06 | 5.13 | -6.62
6 | CC(NC(=O)NCC1(c2ccc(F)cc2)CCC1)c1nncn1C (configuration not stated) | -5.85 | 15.8 | 2.85 | 8.69 | -3.83 | 0 | 2.62 | 7.23 | 6.4 | 23.5 | 2.89
7 | CCc1nc(CN(C)CC(c2cccs2)N2CCOCC2)no1 (configuration not stated) | -2.58 | 27 | -3.84 | -3.75 | 1.76 | -2.4 | 10.6 | 13.9 | 6.93 | 23.2 | -7.57
8 | O=C(NCCN1CCOCC1)c1cc(-c2ccc3c(c2)CCO3)n[nH]1 | -4.45 | 9.33 | 3.38 | -3.18 | 1.57 | -5.11 | 1.48 | -12.9 | 5.29 | 7.69 | -6.47
9 | CCc1nccn1C1CCCN(C(=O)c2cnc3ccccc3n2)C1 (configuration not stated) | -5.47 | 2.63 | 7.07 | 1.65 | -1.07 | -2.37 | 7.77 | 24.6 | 7.45 | 10.4 | -2.28
10 | COc1ccccc1N1CCC(CNCc2cccc(O)c2)C1 (configuration not stated) | -2.9 | -5.41 | 15.1 | 11 | 1.6 | -4.81 | 4.14 | 20.2 | 0.493 | 6.17 | -6.34
11 | CCS(=O)(=O)CC(=O)NC(c1ccccc1)C1CCCCC1 (configuration not stated) | -6.35 | 2.63 | 9.57 | -0.679 | 3.41 | -17.8 | 21.6 | -15.8 | 4.25 | 7.79 | -3.43
12 | Cn1cc(S(=O)(=O)N2CCCC2CC(=O)c2cccs2)cn1 (configuration not stated) | 2.62 | 0 | 0.659 | -5.21 | -5.79 | 1.43 | 14.8 | 11.2 | 2.65 | 4.88 | -3.57
13 | Cc1cnn(CC(C)NCc2ccc(OCc3ccncc3)cc2)c1 (configuration not stated) | -5.11 | -1.27 | 4.3 | -6.57 | -6.67 | -3.66 | 9.95 | 24.2 | 5.21 | 5.06 | -25.8
14 | CC1CCCN(C(=O)c2csc(S(N)(=O)=O)c2)CC1 (configuration not stated) | -6.52 | 2.7 | 1.27 | -1.52 | -6.75 | 0.248 | -0.944 | -3.67 | 4.3 | 6.17 | -0.416
15 | CCCc1nnsc1C(=O)NCC1CCN(S(C)(=O)=O)CC1 | -4.49 | 16.4 | -9.31 | 9.94 | 1.57 | 0.455 | 20.1 | 9.73 | 7.53 | 17.5 | -6.78
16 | Cc1ccc(NC2CCN(C(=O)CCNS(C)(=O)=O)CC2)nn1 | -4.31 | -2.7 | -5.25 | 9 | -0.279 | -5.36 | -5.21 | 2.45 | 1.98 | 6.1 | 7.54
17 | N#Cc1ccc(OC2CCN(C(=O)c3ccc4c(c3)OCO4)CC2)nc1 | -3.87 | 13.7 | -6.59 | 16.4 | 6.07 | -0.909 | 2.13 | 8.98 | 3.23 | 15 | -2.59
18 | CCc1ncncc1C(=O)N1CCN(Cc2ccco2)CC1 | -3.87 | 0 | 2.99 | -2.08 | -4.2 | 3.24 | 0.592 | 4.36 | -3.45 | -11.1 | 2.25
19 | COC(=O)C(c1cc(F)ccc1F)N(C)C(=O)c1ccnc(C)n1 (configuration not stated) | -4.44 | -46.8 | 8.88 | 3.63 | -2.77 | 0.645 | 1.72 | 18.2 | 7.29 | 15.2 | -3.25
20 | O=C(c1cccc(F)c1)N1CCN2C[C@H](OCc3cccnc3)C[C@H]2C1 | -4.82 | 10.7 | 5.61 | 1.34 | -3.15 | 6.29 | 10.7 | 8.83 | 3.19 | 14.1 | -3.02
21 | COc1ccc(CC(=O)N2CCCC2Cn2cccn2)cc1F (configuration not stated) | -2.59 | 2.63 | -8.2 | 6.06 | -2.52 | 1.44 | 2.12 | -12.5 | -0.493 | 1.24 | -2.17
22 | O=C(NCc1cccnc1-n1cccn1)C1CC(=O)N(CC2CC2)C1 (configuration not stated) | 1.42 | -2.6 | 12.9 | -3.81 | -3.43 | 7.37 | 2.99 | 18.6 | -0.952 | -2.35 | -13.5
